Data on 19 compounds can be found in PubChem BioAssay (NCATS).

The conditions of assay [1]: Ebola virus entry assay, green fluorescence channel.
The conditions of assay [2]: Ebola virus entry assay, blue channel fluorescence.
For assay [3] the following is noted: Ebola virus entry assay, green fluorescence channel. This is another data set of the same source.
For assay [4] the following is noted: Ebola virus entry assay, ratio channel readout.
For assay [5] the following is noted: Ebola virus entry assay, blue channel fluorescence. The source holds these as a separate data set.
The conditions of assay [6]: Ebola virus entry assay, ratio channel.
For assay [7] the following is noted: Ebola virus entry assay, reporter ratio channel; AC50: Channel type: primary unless noted; outcome: Channel type: primary unless noted.

Unmarked numbers belong to inactive results. For some of these results: Results with a measured potency or affinity are listed apart. The source made the active and inactive calls.
Wherever efficacy is given: 0% is about no effect.

For `COc1cc2nc(N3CCN(C(=O)C4COc5ccccc5O4)CC3)nc(N)c2cc1OC` (stereo not drawn), the efficacy in assay [1] was 97.9%. The outcome in assay [2], in assay [3] and in assay [4] was inactive. Besides, the AC50 in assay [5], in assay [6] and in assay [7] was 15.8 µM (active) each time.
On to `OCCN1CCN(CCCN2c3ccccc3Sc3ccc(C(F)(F)F)cc32)CC1`, for which the efficacy in assay [1] is -98.3%. Further, the compound was called inactive in assay [2], in assay [3] and in assay [4]. Further, the AC50 (in general, the midpoint of the concentration-response curve, whichever way the signal moves) in assay [5] was 3.55 µM (active); in assay [6], 3.16 µM (active); in assay [7], 3.16 µM (active).
With `Cc1nc(Nc2ncc(C(=O)Nc3c(C)cccc3Cl)s2)cc(N2CCN(CCO)CC2)n1`, the efficacy in assay [1] was 82.9%. Moreover, the outcome in assay [2], in assay [3] and in assay [4] was inactive. Moreover, the half-maximal activity concentration (AC50) in assay [5] is 8.91 µM (active); in assay [6], 7.94 µM (active); in assay [7], 7.94 µM (active).
`CN1CCN(C2=Nc3ccccc3Oc3ccc(Cl)cc32)CC1`: in assay [1], the efficacy was 112%. The compound was classed as inactive in assay [2], in assay [3] and in assay [4]. For the same compound, the half-maximal activity concentration (AC50) in assay [5] is 39.8 µM (active); in assay [6], 31.6 µM (active); in assay [7], 31.6 µM (active).
`OCCN1CCN(CCCN2c3ccccc3Sc3ccc(Cl)cc32)CC1`: in assay [1], the efficacy was 88.4%. Besides, the half-maximal activity concentration (AC50) in assay [2] is 6.31 µM (active); in assay [4], 5.63 µM (active); in assay [5], 2.82 µM (active); in assay [6], 2.24 µM (active); in assay [7] it was 2.24 µM (active). Besides, the compound was called inactive in assay [3].
`CN1CCN(CCCN2c3ccccc3Sc3ccc(Cl)cc32)CC1`: in assay [1], the efficacy is -144%. For the same compound, the result in assay [2], in assay [3] and in assay [4] was inactive. Moreover, the concentration at half-maximal activity (AC50) in assay [5] is 7.08 µM (active); in assay [6] it was 3.98 µM (active); in assay [7] it was 3.98 µM (active).
Take `COc1cc(C(C)=O)ccc1OCCCN1CCC(c2noc3cc(F)ccc23)CC1`: in assay [1], the efficacy is 81.4%. Further, the outcome in assay [2], in assay [3] and in assay [4] was inactive. Also, the AC50 in assay [5] is 31.6 µM (active); in assay [6], 28.2 µM (active); in assay [7], 28.2 µM (active).
Take `Clc1ccc2c(c1)C(N1CCNCC1)=Nc1ccccc1O2`: the efficacy in assay [1] is 94.9%. The AC50 in assay [2] is 14.1 µM (active); in assay [4] it was 12.6 µM (active); in assay [5] it was 14.1 µM (active); in assay [6], 10 µM (active); in assay [7], 10 µM (active). Besides, the compound was called inactive in assay [3].
As to `CNCCCC1c2ccccc2C=Cc2ccccc21`, the efficacy in assay [1] was 60.1%. Moreover, the half-maximal activity concentration (AC50) in assay [2] is 11.2 µM (active); in assay [4], 8.92 µM (active); in assay [5], 10 µM (active); in assay [6], 8.91 µM (active); in assay [7], 8.91 µM (active). The compound was classed as inactive in assay [3].
Regarding `Cc1ccsc1C(=CCCN1CCC[C@@H](C(=O)O)C1)c1sccc1C`, in assay [1], the efficacy was 57.2%. In addition, the outcome in assay [2], in assay [3] and in assay [4] was inactive. Also, the AC50 is 35.5 µM (active) in assay [5], 20 µM (active) in assay [6] and 20 µM (active) in assay [7].
Regarding `OC(CCN1CCCC1)(c1ccccc1)C1CCCCC1` (stereo not drawn), the efficacy in assay [1] is 120%. Also, the call in assay [2], in assay [3] and in assay [4] was inactive. The AC50 was 25.1 µM (active) in assay [5], 20 µM (active) in assay [6] and 20 µM (active) in assay [7].
Turning to `COc1ccc([C@@H]2Sc3ccccc3N(CCN(C)C)C(=O)[C@@H]2OC(C)=O)cc1`, the efficacy in assay [1] is 53.7%. Besides, the compound was called inactive in assay [2], in assay [3] and in assay [4]. The concentration at half-maximal activity (AC50) in assay [5] is 28.2 µM (active); in assay [6] it was 25.1 µM (active); in assay [7], 25.1 µM (active).
Take `CN1CCC[C@@H]1CCO[C@](C)(c1ccccc1)c1ccc(Cl)cc1`: the efficacy in assay [1] was -151%. For the same compound, the AC50 in assay [2] is 3.55 µM (active); in assay [4] it was 3.17 µM (active); in assay [5], 1.78 µM (active); in assay [6], 1.41 µM (active); in assay [7], 1.41 µM (active). Also, in assay [3], the result was inactive.
Consider `CCc1nn(CCCN2CCN(c3cccc(Cl)c3)CC2)c(=O)n1CCOc1ccccc1`, for which the efficacy in assay [1] was 111%. Further, the call in assay [2], in assay [3] and in assay [4] was inactive. Besides, the concentration at half-maximal activity (AC50) in assay [5] is 39.8 µM (active); in assay [6] it was 31.6 µM (active); in assay [7] it was 31.6 µM (active).
For `CN(C)C(=O)C(CCN1CCC(O)(c2ccc(Cl)cc2)CC1)(c1ccccc1)c1ccccc1`, the efficacy in assay [1] is -226%. Moreover, the AC50 in assay [2] is 11.2 µM (active); in assay [5] it was 3.16 µM (active); in assay [6], 2.51 µM (active); in assay [7], 2.51 µM (active). The compound was classed as inactive in assay [3] and in assay [4].
Turning to `COCCCC/C(=N\OCCN)c1ccc(C(F)(F)F)cc1`, the efficacy in assay [1] was 124%. For the same compound, the result in assay [2], in assay [3] and in assay [4] was inactive. The half-maximal activity concentration (AC50) in assay [5] was 15.8 µM (active); in assay [6] it was 14.1 µM (active); in assay [7], 14.1 µM (active).
Take `CSc1ccc2c(c1)N(CCC1CCCCN1C)c1ccccc1S2` (stereo not drawn): in assay [1], the efficacy was -213%. The AC50 in assay [2] is 10 µM (active); in assay [5], 3.55 µM (active); in assay [6] it was 3.16 µM (active); in assay [7], 3.16 µM (active). For the same compound, the outcome in assay [3] and in assay [4] was inactive.
Turning to `CC12CC3CC(C)(C1)CC(N)(C3)C2`, the efficacy in assay [1] is 58.3%. Further, the compound was classed as inactive in assay [2], in assay [3] and in assay [4]. The concentration at half-maximal activity (AC50) in assay [5], in assay [6] and in assay [7] was 14.1 µM (active) throughout.
As to `O=c1[nH]c2ccccc2n1C1CCN(CCCC(c2ccc(F)cc2)c2ccc(F)cc2)CC1`, the efficacy in assay [1] was -303%. Also, the concentration at half-maximal activity (AC50) is 11.2 µM (active) in assay [2]; 7.95 µM (active) in assay [4]; 3.16 µM (active) in assay [5]; 3.98 µM (active) in assay [6]; 3.98 µM (active) in assay [7]. Further, the compound was called inactive in assay [3].
